Reference: PubChem BioAssay
Activity calls are given as the source filed them.

What was measured:
Albumin (Bos taurus) = Albumin (Bos taurus) (UniProt P02769); test: bovine serum albumin binders on microarray, profiling panel, artefact control for SMM control protein annotation, biochemical, small-molecule microarray, Alexa647 label, 635/667 nm fluorescence (AID 1118); settings: BSA-A647 binding, fluorescence 635 nm, higher = more signal;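 note: score merges 667 nm emission intensity and signal-to-noise per printed compound spot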
[1] = small-molecule microarray binders of probe aXIP, primary screen, biochemical, NeuroSMM set, 635/667 nm fluorescence (AID 1119); settings: higher = more signal, called active from +8 up or from −8 down;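 note: probe is the protein aXip251-270 applied at 1 µg/mL to compound-printed slides; binding of probe to printed compounds measured as 667 nm fluorescence plus signal to noise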
[2] = small-molecule binders of probe aNOTCH3, primary screen, biochemical, small-molecule microarray, 635/667 nm fluorescence (AID 1120); settings: higher = more signal;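 note: probe is a biotin-tagged antibody raised against NOTCH3 rather than NOTCH3 protein; score merges spot fluorescence near 667 nm with spot signal to noise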
[3] = small-molecule binders of probe aNOTCH2, primary screen, biochemical, small-molecule microarray, 635/667 nm fluorescence (AID 1121); settings: higher = more signal;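 note: score merges feature fluorescence read at 667 nm with its signal to noise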
[4] = molecular target: Carbonic anhydrase 2 (Homo sapiens) (UniProt P00918); test: CAII small-molecule binders, profiling panel, biochemical, small-molecule microarray, Alexa647-labelled CAII (AID 1122); settings: CAII-A647 binding fluorescence, higher = more signal
[5] = COS7 lysate on small-molecule microarray, probe aHis, 635 nm (AID 1123); settings: COS7 cell lysate, fluorescence, higher = more signal;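 note: z-score combines 667nm fluorescence intensity with signal-to-noise per printed compound spot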
[6] = compound binding in COS7 lysate, probe aLAP1, primary screen, cell lysate, small-molecule microarray (AID 1124); settings: probe aLAP1, fluorescence, higher = more signal;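 note: lysate comes from COS7 cells expressing LAP1 and is applied at 0.3 µg/mL; score merges spot fluorescence near 667 nm with signal-to-noise over triplicate slides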
Sam68 (KHDRBS1) = test: Sam68 small-molecule binders, primary screen, biochemical, small-molecule microarray, 635 nm fluorescence (AID 1125); settings: small-molecule microarray binding, higher = more signal;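 note: score merges 667 nm channel intensity with signal to noise over triplicate slides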
[7] = system: Chordin-like protein 2 (CHRDL2); test: CHRDL2 small-molecule binders, primary screen, biochemical, small-molecule microarray, 635 nm fluorescence (AID 1126); settings: small-molecule microarray binding, fluorescence 635 nm; higher = more signal;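 note: printed compound slides probed with Chrdl2 protein at 4 µg/mL for 1 h at 4 C; score merges 667 nm emission intensity with signal to noise over three replicate slides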
[8] = molecular target: Concanavalin-A (Canavalia ensiformis) (UniProt P02866); test: ConA small-molecule binders, primary screen, artefact control for SMM control protein annotation, biochemical, small-molecule microarray, Alexa647 label, 635 nm (AID 1127); settings: ConA-A647 binding fluorescence, higher = more signal;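 note: z combines 667 nm emission intensity with signal-to-noise across three replicate slides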
Chain of Concanavalin-A (Canavalia ensiformis) (P02866 whole entry, looked up): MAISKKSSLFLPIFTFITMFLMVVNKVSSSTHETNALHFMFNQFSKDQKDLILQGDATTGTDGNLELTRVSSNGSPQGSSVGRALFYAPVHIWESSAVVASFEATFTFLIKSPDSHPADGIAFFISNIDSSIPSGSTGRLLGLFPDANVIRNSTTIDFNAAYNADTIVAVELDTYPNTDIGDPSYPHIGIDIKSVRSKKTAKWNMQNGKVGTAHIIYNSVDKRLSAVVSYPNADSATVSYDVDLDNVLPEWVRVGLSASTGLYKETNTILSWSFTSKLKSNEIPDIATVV

Chain of Albumin (Bos taurus) (P02769 whole entry, looked up): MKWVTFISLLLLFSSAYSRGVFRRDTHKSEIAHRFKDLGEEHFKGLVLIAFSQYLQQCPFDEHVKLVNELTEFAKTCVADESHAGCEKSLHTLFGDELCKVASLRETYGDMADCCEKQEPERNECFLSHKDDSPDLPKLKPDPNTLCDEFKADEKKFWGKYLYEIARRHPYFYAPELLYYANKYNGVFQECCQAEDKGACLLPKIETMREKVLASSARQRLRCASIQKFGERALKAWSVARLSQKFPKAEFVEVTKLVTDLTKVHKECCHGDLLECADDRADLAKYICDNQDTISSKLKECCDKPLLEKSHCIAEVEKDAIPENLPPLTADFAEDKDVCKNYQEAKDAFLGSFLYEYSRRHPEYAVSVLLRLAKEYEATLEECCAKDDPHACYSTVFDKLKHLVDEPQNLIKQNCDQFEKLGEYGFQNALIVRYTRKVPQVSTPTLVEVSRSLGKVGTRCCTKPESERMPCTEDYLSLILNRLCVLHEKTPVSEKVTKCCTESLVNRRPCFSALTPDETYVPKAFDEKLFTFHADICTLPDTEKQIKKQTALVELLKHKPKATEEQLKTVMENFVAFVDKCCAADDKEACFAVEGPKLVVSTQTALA

| SMILES | composite z-score (Albumin (Bos taurus)) | composite Z-score [1] | composite z-score [2] | composite z-score [3] | composite z-score [4] | composite z-score [5] | composite z-score [6] | composite z-score (Sam68 (KHDRBS1)) | composite z-score [7] | composite z-score [8] |
| --- | --- | --- | --- | --- | --- | --- | --- | --- | --- | --- |
| C=CCNC(=O)[C@@H]1[C@H]2C(=O)O[C@H](c3ccccc3)[C@H](c3ccccc3)N2[C@H](c2ccc(OCCO)cc2)[C@@]12C(=O)Nc1ccc(C#CCCO)cc12 | 0.495 | 0.858 (inactive) | 0.999 | 0.403 | 0.659 | 2.62 | 0.906 | 1.29 | 1.15 | 1.15 |
| CC(C)C[C@@H]1NC(=O)[C@H]2C[C@@H](C(=O)NCCCCCCN)[C@@H](c3ccc(O)cc3)N2C1=O | 0.0662 | 0.0781 (inactive) | -0.0023 | 0.171 | 0.728 | 2.16 | 0.627 | 0.633 | 1.22 | 1.18 |
| C=C[C@H](COC(C)=O)N(C(=O)OC(C)(C)C)S(=O)(=O)c1ccc(Br)cc1 | -0.19 | -0.526 (inactive) | 0.704 | 0.463 | 0.162 | 0.216 | 0.0842 | 0.355 | 0.55 | 0.193 |
| [N-]=[N+]=Nc1ccccc1C[C@]1(C(=O)NCC(O)CO)N=C(c2ccc(OCCCO)cc2)O[C@H]1c1ccccc1N=[N+]=[N-] (stereo not given in full) | 0.376 | 0.045 (inactive) | 0.0151 | 0.0809 | 0.391 | 1.69 | -0.352 | 0.431 | -0.424 | -0.899 |
| CC(=O)n1cc(C(O)C2C=CC3C(=O)N(C)C(=O)C3N2Nc2ccccc2)c2ccccc21 (stereo not given) | 0.712 | -0.803 (inactive) | 0.235 | 0.027 | 0.562 | 1.84 | -0.0989 | 1.11 | 1.25 | 0.897 |
| O=C1OCC=C[C@H]2OC34C=CCN(CCN5CCOCC5)C(=O)[C@H]3N(CCCO)C(=O)[C@@H]4[C@@H]12 (stereo not given in full) | 0.416 | 0.103 (inactive) | -0.206 | -0.122 | -0.0692 | 0.357 | -0.126 | 0.356 | 0.0732 | 0.551 |
| COCCOC(=O)N1C(=O)[C@@]2(c3cc(C#CCCO)ccc31)[C@H](C(=O)N1CCc3cc(OC)c(OC)cc3C1)[C@H]1C(=O)O[C@H](c3ccccc3)[C@H](c3ccccc3)N1[C@@H]2c1ccc(O)cc1 | -0.335 | 0.566 (inactive) | 0.0893 | -0.0846 | 0.471 | 2.33 | 0.255 | 1.29 | 0.425 | 1.04 |
| CCOC(=O)C[C@H]1[C@H](OC(=O)Cc2ccc3c(c2)OCO3)[C@@H](NC(=O)c2ccc(-c3ccccc3)cc2)c2cc(OCCCO)ccc2N1C(=O)Cc1ccc(OC)cc1 | 0.641 | 0.0844 (inactive) | 0.121 | 0.0126 | 0.0713 | 0.365 | 0.597 | 0.843 | 0.236 | 0.152 |
| COc1ccc(CCNC(=O)[C@@]2(Sc3ccc(C)cc3)CC(=O)N(C3CCCCC3)[C@@H]2c2ccc(CO)cc2I)cc1 | 0.805 | 0.0371 (inactive) | -0.0111 | -0.0759 | 0.513 | 1.58 | 0.284 | 1.31 | 0.119 | 0.977 |
| CC(C)[C@@H](CO)NC(=O)[C@H]1[C@@H](c2ccccc2)N(c2ccccc2)O[C@@H]1C | 0.595 | 0.365 (inactive) | -0.0573 | -0.162 | 0.459 | 0.46 | 0.145 | -0.238 | 0.207 | -0.271 |
| C=CCOC(=O)[C@@H]1[C@H]2C(=O)O[C@H](c3ccccc3)[C@H](c3ccccc3)N2[C@H](c2ccc(OCCOC(=O)[C@@H]3C[C@@H]4C(=O)N[C@@H](Cc5ccccc5)C(=O)N4[C@@H]3c3ccc(O)cc3)cc2)[C@@]12C(=O)Nc1ccc(I)cc12 | -0.47 | 0.364 (inactive) | 0.251 | -0.0984 | 0.299 | 1.28 | 0.0186 | 1 | 0.918 | 1.18 |
| CC[C@@H]1C=C(C(=O)O)[C@H](c2ccco2)N1S(=O)(=O)c1ccc(C)cc1 | -0.179 | 0.33 (inactive) | -0.128 | -0.108 | 0.689 | 0.059 | 0.591 | 0.125 | 0.209 | -1.29 |
| CCCC[C@@H]1C[C@H]1[C@@H](NC(=O)c1ccco1)c1ccc(C(=O)OC)cc1 | 0.623 | 0.224 (inactive) | -0.0967 | -0.11 | 0.39 | 0.792 | 0.187 | 0.0166 | 0.0374 | -0.112 |
| CCOC(=O)[C@H]1C/C=C/C[C@H](C(=O)OCC)C(=O)O[C@H]2[C@@H](OC)O[C@H](CO)[C@@H](OC(=O)Nc3ccc(C#N)cc3)[C@@H]2OC1=O | 0.842 | 0.941 (inactive) | -0.307 | -0.159 | 0.607 | 0.823 | 0.603 | 0.171 | -0.619 | -0.175 |
